# From the supplement of paper PMC8728848
# About 410 targets per protein were measured; listed, in parts, are those with the strongest signals and a random draw of the rest.
# How the values were obtained:
# Assay in all cases: glycan array binding signal (z-score within array); higher = stronger binding
# Conditions in all cases: glycan notation: IUPAC condensed, linker removed
# [1] = tested on: Neu5Ac(a2-6)Gal(b1-4)GlcNAc(b1-3)Gal(b1-4)GlcNAc
# How it was run: (§1)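 Arrays were curated from the Consortium for Functional Glycomics database, 3228 in total, and kept only where the protein sequence was available. Binding is expressed as a within-array Z-score. This score was averaged across arrays of the same protein sequence at different concentrations or buffers and across linkers, and negative values can be read as non-binding.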
# [2] = tested on: Neu5Ac(a2-6)Gal(b1-4)GlcNAc(b1-3)GalNAc
# How it was run: as §1
# [3] = tested on: Neu5Ac(a2-6)Gal(b1-4)GlcNAc(b1-2)[Neu5Ac(a2-3)Gal(b1-4)GlcNAc(b1-4)]Man(a1-3)[Neu5Ac(a2-3)Gal(b1-4)GlcNAc(b1-2)Man(a1-6)]Man(b1-4)GlcNAc(b1-4)GlcNAc
# How it was run: as §1
# [4] = tested on: Neu5Ac(a2-6)Gal(b1-4)GlcNAc(b1-3)Gal(b1-4)GlcNAc(b1-3)Gal(b1-4)GlcNAc(b1-2)Man(a1-3)[Neu5Ac(a2-6)Gal(b1-4)GlcNAc(b1-3)Gal(b1-4)GlcNAc(b1-3)Gal(b1-4)GlcNAc(b1-2)Man(a1-6)]GalNAc
# How it was run: as §1
# [5] = tested on: Neu5Ac(a2-6)Gal(b1-4)GlcNAc(b1-3)Gal(b1-4)[Fuc(a1-3)]GlcNAc(b1-3)Gal(b1-4)[Fuc(a1-3)]GlcNAc
# How it was run: as §1
# [6] = tested on: Neu5Ac(a2-6)Gal(b1-4)GlcNAc(b1-3)Gal(b1-3)GlcNAc
# How it was run: as §1
# [7] = tested on: Neu5Ac(a2-6)Gal(b1-4)GlcNAc(b1-2)Man(a1-6)Man(b1-4)GlcNAc(b1-4)GlcNAc
# How it was run: as §1
# [8] = tested on: Neu5Ac(a2-6)Gal(b1-4)GlcNAc(b1-3)Gal(b1-4)GlcNAc(b1-6)[Gal(b1-3)]GalNAc
# How it was run: as §1
# [9] = tested on: Neu5Ac(a2-6)Gal(b1-4)GlcNAc(b1-2)[Neu5Ac(a2-6)Gal(b1-4)GlcNAc(b1-6)]Man(a1-6)[Neu5Ac(a2-6)Gal(b1-4)GlcNAc(b1-2)Man(a1-3)][GlcNAc(b1-4)]Man(b1-4)GlcNAc(b1-4)GlcNAc
# How it was run: as §1
# [10] = tested on: Neu5Ac(a2-6)Gal(b1-4)GlcNAc(b1-2)Man(a1-6)[Gal(b1-4)GlcNAc(b1-2)Man(a1-3)]Man(b1-4)GlcNAc(b1-4)GlcNAc
# How it was run: as §1
substance,measurement,setting,value
"SpGH101 (Streptococcus pneumoniae), Q8DR60",glycan array binding signal (z-score),[1],-0.199
same,glycan array binding signal (z-score),[2],2.23
"MIC3-MAR1b (Eimeria tenella), B6VCV4",glycan array binding signal (z-score),[3],2.99
AgI/II Vhelical-GFP (Streptococcus mutans),glycan array binding signal (z-score),[4],1.12
same,glycan array binding signal (z-score),[5],1.26
"SiiE (Salmonella typhimurium), A0A0H3NVH0",glycan array binding signal (z-score),[6],2.56
Epa22,glycan array binding signal (z-score),[7],0.268
same,glycan array binding signal (z-score),[4],3.15
same,glycan array binding signal (z-score),[8],0.044
AgI/IIC123-GFP (Streptococcus mutans),glycan array binding signal (z-score),[9],3.72
LcI (Legionella pneumophila),glycan array binding signal (z-score),[6],0.02
"BambL (Burhholderia ambifaria), Q0B4G1",glycan array binding signal (z-score),[10],-0.317
